# Measured values: PubChem BioAssay (NCI)
# The panel holds about 83,000 compounds, 20% with a hit somewhere; the sample as a whole holds those more often.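 Cells were grown in 96-well plates and exposed to the test compound at a single concentration for 48 hours; results are reported as percent growth, with values below 10 considered active.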 Values without a mark were called inactive. Activity calls are given as the source filed them.
# System: MDA-MB-468 breast
# Experiment: NCI-60 one-dose screen, 48 h (100 = growth as untreated, 0 = no growth, -100 = all killed)
# Details: 10 µM unless noted
row,Structure (SMILES),growth
1,COc1ccc(-c2cc(/C=C3\C(=O)Nc4ccc(Cl)cc43)[nH]n2)cc1,41.7%
2,CC(=O)Nc1ccc2c(c1)C(N1CC3CCC(CC3)C1)c1ccccc1-2 (centres undefined),94%
3,CCN(CC)CCCNc1c2ccc(Cl)cc2nc2ccc(OC)cc12,-34.6% (active)
4,CC(C)OC(=O)N1CCOCC1,97.2%
5,CCC(C)N(c1ccc(Cl)cc1)c1nc(-c2ccc(Br)cc2)cs1 (centres undefined),95.7%
6,O=C(NCCCCCCCNC(=O)OCc1ccc2c(Cl)cc(Cl)c(O)c2n1)OCc1ccc2c(Cl)cc(Cl)c(O)c2n1,-57.3% (active)
7,COc1cc(-c2ccc(NC(=O)NC3CC3)c(OC)c2)ccc1NC(=O)NC1CC1,88.8%
8,COc1ccc(C(=O)c2cc3c(N)c(C(=O)Nc4cccc(Br)c4C)sc3nc2C)cc1,-1.96% (active)
9,C#Cc1nc(Nc2cc(C)[nH]n2)c2ccccc2n1,-23.2% (active)
10,CCOC(=O)c1c(C)nc2c(c1N)CC(=O)N2Cc1cc(F)cc(Cl)c1,84.9%
11,O=C(NCCNCCO)c1cc([N+](=O)[O-])cc([N+](=O)[O-])c1O,103%
12,Fc1ccc(Nc2nnc(-c3ccc(Cl)cc3)o2)cc1,97.9%
13,O=c1cc(-c2ccccc2)oc2c1ccc1ccccc12,80.1%
14,CCCOCc1cn[nH]n1,105%
15,CCOC(=O)c1c(C)nc2c(c1N)CC(=O)N2Cc1ccc(OC)cc1,36.2%
16,CCN(CC)c1ccc(/C=C/C2=[N+](C)c3ccccc3C2(C)C)c(C)c1,-9.14% (active)
17,CCOc1c(B(O)O)cccc1-c1nc2ccc3[nH]ncc3c2c2c1CCCC2,51.1%
18,COc1cc(C(=O)c2cnc(-c3ccc4cc[nH]c4c3)[nH]2)cc(OC)c1OC,-23.2% (active)
19,O=C(CCCCC1CCSS1)Nc1ncnc2n[nH]c(-c3ccc(Oc4ccccc4)cc3)c12 (centres undefined),95.9%
20,Cc1ccc(Nc2ncnc3c2c(C)nn3-c2ccc([N+](=O)[O-])cc2)cc1,84.2%
21,O=C1Nc2ccccc2/C1=C/c1nc2ccccc2c(=O)[nH]1,93%
22,COC1CCC(N2C(=O)CNc3ncc(-c4ccc(C(C)(C)O)nc4)nc32)CC1 (centres undefined),-25.2% (active)
23,O=C(CCN1C(=O)c2ccccc2C1=O)Nc1ccc(Cl)cc1,116%

row,Structure (SMILES),growth
1,O=C(/C=C/CN1CCOCC1)Nc1cc2c(Nc3cccc(Cl)c3F)ncnc2cc1OCCOC(F)F,-15.3% (active)
2,COc1ccc(/C=C\c2cc(OC)c(OC)c(OC)c2)cc1OCC(=O)Nc1nc2ccccc2s1,9.63% (active)
3,O=C(O)c1cn(C2CC2)c2cc(N3CCN(Cc4nc5c(cnn5-c5ccc([N+](=O)[O-])cc5)c(=O)[nH]4)CC3)c(F)cc2c1=O,103%
4,COc1cc(-c2nc(-c3nnc(-c4ccccc4Cl)o3)c3ccccn23)cc(OC)c1OC,88.5%
5,CCCCC(=O)OCC1OC(n2cnc3c(=S)nc[nH]c32)C(OC(=O)CCCC)C1OC(=O)CCCC (centres undefined),67.4%
6,Cc1ccc(-c2nn(CC(=O)N3CCOCC3)c(N)c2C#N)cc1,104%
7,S=C(S)N1CCCC1,111%
8,O=C(/C=C/c1ccc(Cl)cc1)/C=C/c1cc2ccccc2[nH]c1=O,55.9%
9,CO/N=C(/C(=O)NC1C(=O)N2C(C(=O)O)=C(COC(N)=O)CSC12)c1ccco1 (centres undefined),109%
10,Nc1cc(-c2c[nH]c3ccc(Cl)cc23)nc2cc(-c3c[nH]c4ccc(Cl)cc34)nn12,68.2%
11,Cc1cccc2c(=O)c3c(sc12)c(NCCNCCO)nc1ccccc13,-19.1% (active)
12,CCOC(=O)Nc1nc2ccc(SCC(C)C)cc2s1,2.1% (active)
13,CC(C)CC(NC(=O)CN(Cc1ccccc1)S(C)(=O)=O)C(=O)O (centres undefined),99.6%
14,CC12CCC3c4ccccc4CCC3(CO1)C2 (centres undefined),88.7%
15,O=c1[nH][nH]c(=O)c2cc([N+](=O)[O-])ccc12,109%
16,COc1ncnc2[nH]cc(CN3CCN(c4ccc(F)cc4)CC3)c12,108%
17,COc1cc2oc(-c3cccc(NC(=O)Nc4ccc5c(c4)OCO5)c3)cc(=O)c2c(OC)c1OC,75.2%
18,CC(=O)Nc1cccc(-n2cnc3cc(-c4ccc(O)cc4)ccc32)c1,-0.935% (active)
19,CCC(C)(c1cc(C(C)(C)C)c(O)c(C(C)(C)C)c1)c1cc(C(C)(C)C)c(O)c(C(C)(C)C)c1,112%
20,Cc1nc2ccccc2c(/C=C/c2ccc(Cl)cc2)c1C(=O)/C=C/c1cccs1,79.7%
21,CCOC(=O)CC[C@H](NC(=O)c1ccc(NC)c2ccccc12)C(=O)OCC,95.1%
22,COc1ccc(C2=NN3C(C2)c2cc(Br)ccc2OC3c2ccncc2)cc1 (centres undefined),103%
23,Cn1ncc(Cl)c1-c1cc(C(=O)N[C@H](CN)Cc2cccc(F)c2)sc1Cl,-62.5% (active)

row,Structure (SMILES),growth
1,COc1ccc(-c2cc3ccc(N(C)C)cc3nc2N)c(F)c1,4.96% (active)
2,O=C(C[n+]1ccccc1Cl)c1ccc2c(c1)CCCC2,45.1%
3,O=C(CCl)n1nnnc1Cc1ccccc1,101%
4,Cn1cc(-c2nonc2-c2cn(C)c3ccccc23)c2ccccc21,30.3%
5,O=C(O)c1cn(C2CC2)c2cc(N3CCN(C(=O)N(c4ccccc4)c4nc(-c5ccccc5)cs4)CC3)c(F)cc2c1=O,-0.856% (active)
6,COc1ccc(-c2nnc(SCC(=O)Nc3ccc(/C(C)=N\O)cc3)n2-c2ccccc2)cc1OC,78.5%
7,CNC(=O)c1cncc(Cn2nc(C)c(NC(=O)c3ccc(COc4ccc(C(F)(F)F)cc4C)cc3)c2C)c1,10.7%
8,COc1ccc(C2=C(c3cc(OC)c(OC)c(OC)c3)C(=O)CC2)cc1,4.52% (active)
9,CC(=O)c1cc(C(=O)N2c3ccccc3Sc3ccccc32)n2c1ccc1ccccc12,50.6%
10,Nc1ccc(S(=O)(=O)Nc2ccsc2-c2nc(-c3ccccc3)no2)cc1,43.1%
11,Cc1[nH]c(/C=C2\C(=O)Nc3ccc(F)cc32)c(C)c1C(=O)NC[C@H](O)CN1CCOCC1,114%
12,Cc1ccc(NC(=O)c2sc3nc(C)c(C(=O)c4ccccc4)cc3c2N)cc1,79%
13,COc1ccc(C2SC(C)C(=O)N2CCc2cccs2)cc1OC (centres undefined),48.1%
14,COc1cc(NCCCCN=C(N)N)c2ncccc2c1,-29.6% (active)
15,CN(C)c1nc(-c2ccco2)n2nc(-c3ccco3)cc2n1,-22.1% (active)
16,Brc1ccc(Oc2ccc(Nc3ncnc4onc(-c5ccccc5)c34)cc2)cc1,103%
17,CN1CCN(Cc2ccc(NC(=O)c3ccc(C(C)(C)C)c(C#Cc4cnc5cccnn45)c3)cc2C(F)(F)F)CC1,-6.22% (active)
18,Cn1cc(C(=O)c2nc(-c3cn(C)c4ccc(F)cc34)no2)c2cc(F)ccc21,94.1%
19,CCn1ccnc1C(=O)/C=C/c1ccc(CC(=O)Nc2ccc(F)cc2)cc1,-13.8% (active)
20,CC(=O)c1nc2ccccc2n1CC(=O)c1cccc(Cl)c1,32.7%
21,CCCN1CCN(c2ccc3nc(-c4ccc5nc(-c6ccc(OCC)c(OCC)c6)[nH]c5c4)[nH]c3c2)CC1,-77.2% (active)
22,Brc1ccc([I+]c2ccc(Br)cc2)cc1,21.6%
23,O=C1Nc2ccccc2/C1=C/C(=N/c1nnc(-c2ccc(Cl)cc2)s1)c1ccccc1,27.8%

row,Structure (SMILES),growth
1,COc1ccc(Nc2cc(Cl)ccc2C(=O)O)cn1,95.8%
2,CC(=O)OCC(=O)[C@@]1(O)[C@H](C)C[C@H]2[C@@H]3C=C(C)C4=Cc5c(cnn5-c5ccc(F)cc5)C[C@]4(C)[C@H]3[C@@H](O)C[C@@]21C,-22.6% (active)
3,Cn1c2ccccc2c2c3c(c4c5ccccc5[nH]c4c21)C(=O)N(N)C3=O,-37.5% (active)
4,O=C(Nc1ccc(Cl)cc1)Nc1ccc(Oc2nncc3ccccc23)cc1,-76.2% (active)
5,CNC(=O)c1cc(Oc2ccc3nc(NC(=O)c4cc(N5CCOCC5)cc(C(F)(F)F)c4)sc3c2)ccn1,63.7%
6,[N-]=[N+]=NCc1ncc(-c2ccc(C(F)(F)F)cc2)c(NC2CCCCCC2)n1,103% [50 µM]
7,COc1ccc(C(=O)/C=C/c2cccnc2Nc2cc(OC)c(OC)c(OC)c2)cc1,9.95% (active)
8,O=C(Nc1ccc2c(ccn2Cc2ccccn2)c1)c1cnccn1,103%
9,Cc1nn(-c2ccccc2)c(-n2ccnc2)c1/C=N/Nc1nc(-c2ccc(Cl)c(Cl)c2)cs1,-8.71% (active)
10,Cc1occc1-c1nc2s/c(=C/c3ccc(-c4cc(C(F)(F)F)ccc4Cl)o3)c(=O)n2n1,108%
11,Clc1ccc(-c2nnc(Cn3ccnc3)o2)cc1,104%
12,Nc1c(C(=O)Nc2ccccc2Cl)sc2nc3c(cc12)C(O)CCC3 (centres undefined),25.7%
13,CC(O)c1nc2c(c(=O)n(C)c(=O)n2C)n1C (centres undefined),105%
14,O=C(Nc1ncc(Cc2ccccc2)s1)c1sc2ccccc2c1Cl,7.07% (active)
15,O=C(c1ccc(O)cc1)c1ccc(O)cc1,110%
16,CCNc1ncnc2c1cnn2C1CCCO1 (centres undefined),102%
17,NC(=O)[C@@H]1CC2CCC1C2 (some centres undefined),99.4%
18,Nc1nc(-c2ccccc2Br)nn1-c1nc2ccccc2s1,103%
19,NCCNc1nc(-c2ccccc2)nc2nc(-c3ccccc3)oc12,18.9%
20,COc1ccc(/C=C(\c2cc(OC)c(OC)c(OC)c2)c2nnc(-c3cccs3)o2)cc1,77.7%
